Values joined by “and” are separate entries in the source; they are usually repeats but may differ in a detail not shown here. Equal values may be shown once. Inconclusive results are not listed. Some structures have more than one record in an assay (separate samples or runs), and their calls can disagree. Active and inactive are the calls of the source. Unless noted, the call rests on the fitted dose curve; in most records, active means well fitted curve in the direction sought with a large enough effect; inconclusive means small, poorly fitted or top-dose-only effect, or another doubt; inactive means no such curve, though single readings can be large; an effect the other way counts as inactive or inconclusive.
Key:
[1] = qHTS profiling of the MIPE4 collection as inhibitors of Plasmodium falciparum (3D7) proliferation (AID 743344; call rule not given here;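 further: scaled between DMSO vehicle wells and 0.29 µM artemisinin as full inhibition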); details: P. falciparum 3D7 in erythrocytes, SYBR Green DNA fluorescence, 72 h; at 28.5 µM unless noted
How it was run: (§1)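 Parasite DNA was quantified by SYBR Green I fluorescence (ex 485, em 535 nm) after overnight lysis in saponin/Triton buffer at room temperature. Cultures at 0.3% parasitemia and 2.5% hematocrit were first exposed to compound for 72 h at 37 C; signals were normalised to artemisinin (0.29 uM) and vehicle wells.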

[2] = qHTS profiling of the MIPE4 collection as inhibitors of Plasmodium falciparum (DD2) proliferation (AID 743345; call rule not given here); details: P. falciparum Dd2 in erythrocytes, SYBR Green DNA, 72 h; at 28.5 µM unless noted
How it was run: as §1

[3] = qHTS profiling of the MIPE4 collection as inhibitors of Plasmodium falciparum (HB3) proliferation (AID 743347; call rule not given here;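 further: plate controls were DMSO vehicle wells for no effect and artemisinin wells for full effect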); details: P. falciparum HB3 in erythrocytes, SYBR Green DNA, 72 h; at 28.5 µM unless noted
How it was run: as §1

[4] = High-throughput drug toxicity screening in the BPDCN cell line Gen2.2 (AID 1224824; call rule not given here;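 further: cells exposed to compounds for 48 h before reading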); details: Gen2.2 BPDCN cells; at 45.8 µM (top of the series) unless noted
How it was run: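 CellTiter-Glo luminescence read after 48 h compound exposure at 37 C defines viability; percent activity set with DMSO as 100% and bortezomib (9.2 uM final) as 0%. 500 exponentially growing cells per well, RPMI plus 10% FBS.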

[5] = High-throughput drug toxicity screening in the BPDCN cell line Cal-1 (AID 1224825; call rule not given here); details: Cal-1 BPDCN cell viability, qHTS; at 45.8 µM (top of the series) unless noted
How it was run: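 CellTiter-Glo luminescence after 48 h compound exposure; percent activity scaled with DMSO as 100% and bortezomib (9.2 uM final) as 0%. Cal-1 cells seeded at 500/well in RPMI, 10% FBS, no phenol red.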

[6] = qHTS assay for measurement of the activity of small molecule inhibitors on Zika virus induced Caspase-3 activity in human iPSC derived neural progenitor cells (hNPCs) (AID 1224857); further: % of control where 0% means no effect; nearly all actives have a fitted effect of over 65% in size
How it was run: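 After overnight (16–20 h) culture at 350 cells/well, hNPCs get compound, then ZIKV 2 FFU/cell one hour later. Six hours on, Caspase-Glo 3/7 is added and luminescence measured.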

[7] = qHTS assay for measurement of the activity of small molecule inhibitors on Zika virus induced Caspase-3 activity in human astrocytoma cells (AID 1224859);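 further: plate controls were ZIKV-infected untreated cells for no effect and uninfected cells for full effect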
How it was run: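 Inhibition of Zika-induced caspase-3/7 activity: SNB-19 cells, 1 h compound pretreatment, ZIKV 2 FFU/cell for 6 h at 37 C, Caspase-Glo luminescence read-out.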

[8] = qHTS Screen of the MIPE 4.0 Collection Against Ewings Sarcoma (RDES) (AID 1259252); further: nearly all actives have a fitted effect of over 35% in size; further: potency means the concentration at half of the fitted maximal effect
How it was run: (§2)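 Log-phase cells in RPMI with 5% FBS attached for 4 h, then received compounds as a titration for 48 h at 37C, 5% CO2. Viability was read by CellTiter-Glo luminescence and normalized to DMSO and no-cell wells.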

[9] = qHTS Screen of the MIPE 4.0 Collection Against Ewings Sarcoma (TC71) (AID 1259253); further: nearly all actives have a fitted effect of over 40% in size; further: potency means the concentration at half of the fitted maximal effect
How it was run: as §2

[10] = qHTS Screen of the MIPE 4.0 Collection Against Ewings Sarcoma (EW8) (AID 1259255); further: nearly all actives have a fitted effect of over 35% in size; further: potency means the concentration at half of the fitted maximal effect;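 on viability: 100% = DMSO-treated cells and 0% = medium-only wells without cells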
How it was run: as §2

[11] = qHTS Screen of the MIPE 4.0 Collection Against Ewings Sarcoma (TC32) (AID 1259256); further: nearly all actives have a fitted effect of over 45% in size; further: potency means the concentration at half of the fitted maximal effect
How it was run: as §2

[12] = P-glycoprotein substrates identified in KB-3-1 adenocarcinoma cell line, qHTS therapeutic library screen (AID 1346986); further: nearly all actives have a fitted effect of over 60% in size;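 further: potency means the concentration at half of the fitted maximal effect; potency is for cytotoxicity meaning loss of cell viability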
How it was run: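 Viability by CellTiter-Glo after 72 h compound exposure at 37 degree C, 5% CO2. Cytotoxic call: curve class -1.1 to -2.4, maximum response >50%, AC50 < 10 uM, compared across KB-3-1 and P-gp-overexpressing KB-8-5-11.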

[13] = P-glycoprotein substrates identified in KB-8-5-11 adenocarcinoma cell line, qHTS therapeutic library screen (AID 1346987); further: nearly all actives have a fitted effect of over 65% in size; further: potency means the concentration at half of the fitted maximal effect
How it was run: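 In this qHTS, P-gp-rich KB-8-5-11 cells received library compounds across a concentration range. Viability was quantified by luminescence after 72 h at 37 degree C.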

[14] = qHTS profiling of the MIPE4 collection as inhibitors of Plasmodium falciparum (DD2) proliferation (Rep 2) (AID 743346; call rule not given here); details: P. falciparum Dd2 in erythrocytes, SYBR Green DNA, 72 h; at 28.5 µM unless noted
How it was run: as §1

[15] = qHTS profiling for inhibitors of Plasmodium falciparum (3D7) proliferation (AID 743322; call rule not given here;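 further: infected erythrocytes exposed to compound for 72 h before lysis; 100% = DMSO vehicle wells and 0% = 0.29 µM artemisinin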); details: P. falciparum 3D7 proliferation; at 28.7 µM (top of the series)
How it was run: as §1

[16] = qHTS profiling for inhibitors of Plasmodium falciparum (DD2) proliferation (AID 743323; call rule not given here); details: lower = more inhibition; at 28.7 µM (top of the series)
How it was run: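 Parasite DNA quantified by SYBR Green fluorescence (ex 485, em 535 nm) after saponin/Triton lysis and overnight dark incubation. Cultures: 0.3% parasitemia, 2.5% hematocrit, 72 h, 37 C; data scaled between DMSO and 0.29 uM artemisinin.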

[17] = qHTS profiling for inhibitors of Plasmodium falciparum (HB3) proliferation (AID 743324); details: Plasmodium falciparum HB3 blood-stage proliferation; at 28.7 µM (top of the series);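 further: 100% = DMSO vehicle wells and 0% = artemisinin-treated control wells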
How it was run: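 SYBR Green fluorescence (485 ex/535 em) of lysed cultures, incubated overnight at room temperature in the dark, quantifies parasite DNA. Infected erythrocytes at 0.3% parasitemia and 2.5% hematocrit were exposed 72 h; values normalized to DMSO and 0.29 uM artemisinin controls.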

[18] = qHTS Assay for Identifying Gametocytocidal Compounds (AID 743244);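 further: on the % scale 0 is the no-effect control and ±100 the full control effect; actives lower the fluorescent signal which means gametocytes are killed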; details: P. falciparum 3D7 stage III-V gametocytes, alamarBlue, 72 h; max response: stronger effect = lower value
How it was run: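 Using 20,000 stage III–V 3D7 gametocytes per well, compounds were incubated 72 h under 37 °C/5% CO2. Viability was then assessed by 24 h alamarBlue reduction, measured fluorometrically at 525/598 nm.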

| SMILES | parasite growth, % of DMSO control [1] | parasite growth remaining, % of DMSO control (lower = more inhibition) [2] | growth, % of control [3] | cell viability, % of control (lower = more cytotoxic) [4] | viability (% of control) [5] | Potency [6] | Potency [7] | Potency [8] | Potency [9] | Potency [10] | Potency [11] | Potency [12] | Potency [13] | parasite growth, % of control (lower = inhibition) [14] | remaining parasite growth % (stronger effect = lower value) [15] | activity, percent of control [16] | remaining proliferation (% of control), lower = more inhibition [17] | max response [18] |
| --- | --- | --- | --- | --- | --- | --- | --- | --- | --- | --- | --- | --- | --- | --- | --- | --- | --- | --- |
| COc1cc2ncnc(Nc3cccc(Br)c3)c2cc1OC | 8.2% | 37.1% | 8.18% | 64% | 5.16% | inactive | inactive | 0.132 µM (active) | 0.59 µM (active) | 1.48 µM (active) | 0.833 µM (active) | inactive and 18.4 µM (active) | inactive | – | – | – | – | – |
| CC(=O)N1CCN(c2ccc(OCc3nn(C)c(C)c3-c3cccc4c(CCCOc5cccc6ccccc56)c(C(=O)O)n(Cc5cccnc5)c34)cc2)CC1 | 5.7% | 9.41% | 2.86% | 36.4% | 2.28% | inactive | inactive | 0.332 µM (active) | 1.18 µM (active) | 3.72 µM (active) | 0.743 µM (active) | inactive | inactive | 10.7% | – | – | – | – |
| Nc1ncn([C@@H]2O[C@H](CO)[C@@H](O)[C@@H]2O)c(=O)n1 | 100% | 95.9% | 95% | 15.6% | 5.42% | inactive | inactive | 6.62 µM (active) | 4.18 µM (active) | 7.43 µM (active) | 4.69 µM (active) | – | 11.8 µM (active) | 92.3% | 96.3% | 90.8% | 89.3% | – |
| O=c1[nH]c(=O)n([C@H]2C[C@@H](O)[C@@H](CO)O2)cc1C=CBr | – | – | – | 164% | 115% | inactive | inactive | inactive | inactive | inactive | inactive | inactive | inactive | – | – | – | – | 30.7% (inactive) |
| C[C@@]12C[C@@]3(O)O[C@@H](O1)[C@]1(COC(=O)c4ccccc4)[C@@H]3C[C@@]12O[C@@H]1O[C@H](CO)[C@@H](O)[C@H](O)[C@@H]1O | 90.9% | 96.7% | 109% | 109% | 109% | inactive | inactive | inactive | inactive | inactive | inactive | inactive | inactive | 141% | – | – | – | – |
| OCCN1C[C@H](O)[C@@H](O)[C@H](O)[C@@H]1CO | 96.1% | 131% | 97.8% | 122% | 103% | inactive | inactive | inactive | inactive | inactive | inactive | inactive | inactive | 85.5% | – | – | – | – |
| O=C(Nc1ccc(Oc2ccnc3[nH]ccc23)c(F)c1)c1cccn(-c2ccc(F)cc2)c1=O | 35.8% | 69.1% | 7.02% | 83% | 87.2% | inactive | inactive | inactive | inactive | inactive | inactive | inactive | inactive | 29.2% | – | – | – | – |
| COc1cc([C@@H]2c3cc4c(cc3[C@H](O)[C@H]3COC(=O)[C@@H]23)OCO4)cc(OC)c1OC | – | – | – | 21.3% | 11.1% | inactive | inactive | 0.0743 µM (active) | 0.187 µM (active) | 0.105 µM (active) | 0.0372 µM (active) | – | 0.418 µM (active) | – | – | – | – | – |
| Cc1onc(-c2ccccc2)c1C(=O)N[C@@H]1C(=O)N2[C@@H](C(=O)O)C(C)(C)S[C@@H]12 | 92.7% | 99.9% | – | 73.2% | 120% | inactive | inactive | inactive | inactive | inactive | inactive | – | inactive | – | – | – | – | – |
| NC(=O)Nc1sc(-c2ccc(F)cc2)cc1C(N)=O | 6.58% | 8.68% | 3.76% | 3.62% | 3.13% | inactive | inactive | 1.05 µM (active) | 1.66 µM (active) | 3.72 µM (active) | 1.48 µM (active) | – | 8.33 µM (active) | 9.96% | – | – | – | – |
| O=C(O)CCCCCC(=O)NN=C1CCCC1 | 101% | 100% | 101% | 141% | 105% | inactive | inactive | inactive | inactive | inactive | inactive | – | inactive | – | 92.8% | 96.4% | 107% | – |
| C=CC(=O)Nc1ccc2ncnc(Nc3ccc(OCc4cccc(F)c4)c(Cl)c3)c2c1 | 6.97% | 19.9% | 5.29% | 13% | 2.97% | inactive | inactive | 0.148 µM (active) | 1.18 µM (active) | 2.09 µM (active) | 0.833 µM (active) | – | 23.5 µM (active) and 16.4 µM (active) | 16.4% | – | – | – | – |
| COc1cc(N2CCC(C(N)=O)CC2)ccc1Nc1nc(N)c(Cl)c(Nc2ccccc2S(=O)(=O)C(C)C)n1 | 38.7% | 37.8% | 53.9% | 147% | 10.6% | inactive | inactive | 1.05 µM (active) | 16.6 µM (active) | 20.9 µM (active) | 6.62 µM (active) | – | inactive | 35.9% | – | – | – | – |
| N[C@H]1CN(c2c(F)cc3c(=O)c(C(=O)O)cn(C4C[C@@H]4F)c3c2Cl)CC12CC2 (stereo partly specified) | 20.3% | 24.5% | 10% | 92.2% | 92.9% | inactive | inactive | inactive | inactive | inactive | 0.0033 µM (active) | – | inactive | 27.8% | – | – | – | – |
| CC[C@H]1OC(=O)[C@H](C)[C@@H](O[C@H]2C[C@@](C)(OC)[C@@H](O)[C@H](C)O2)[C@H](C)[C@@H](O[C@@H]2O[C@H](C)C[C@H](N(C)C)[C@@H]2O)[C@](C)(OC)C[C@@H](C)C(=O)[C@H](C)[C@@H](O)[C@]1(C)O | 46.8% | 44.2% | 51.5% | 99.8% | 108% | inactive | inactive | inactive | inactive | inactive | inactive | – | inactive | 66.9% | – | – | – | – |
